Calls of active or inactive are those of the source. How the source made its calls: active means hit-call score of the fitted dose curve at least 0.9, where 1 is the maximum; inactive means score below 0.9.

Assay [1] is described as follows: ATG_CRE_CIS: Attagene CIS-FACTORIAL HepG2 Assay for human cAMP Responsive Element (CRE) binding protein 3 (AID 2282926). To be noted: HepG2 CRE cis-reporter, Attagene multiplexed mRNA; actives raise or lower the signal. Put shortly: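 Readout: fluorescently labelled reporter transcripts resolved by capillary electrophoresis after RT-PCR, taken 24 h post-dosing in transfected HepG2. Endogenous transcription factor activity drives each cis-element reporter; gain or loss of signal fitted relative to DMSO control.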

Assay [2] addresses CCAAT/enhancer-binding protein beta (Homo sapiens) (UniProt P17676). The assay is described as follows: ATG_C_EBP_CIS: Attagene CIS-FACTORIAL HepG2 Assay for human CCAAT/Enhancer Binding Protein (C/EBP) beta (AID 2282927). The note with it: HepG2 Attagene cis-factorial transcription factor reporter; actives raise or lower the signal. Put shortly: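 Endogenous transcription factor activity in human liver HepG2 cells is inferred from induction of a CEBPB-linked reporter mRNA. Exposure lasts 24 h; activity is fitted in both directions relative to DMSO.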

The nature of assay [3]: ATG_CMV_CIS: Attagene CIS-FACTORIAL HepG2 Assay for human CMV (Internal Marker) (AID 2282928).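 Further: endpoint acts as a background internal control marker rather than a target.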 The note with it: HepG2 CMV promoter reporter, transcription factor profiling; actives raise or lower the signal. Put shortly:
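Readout: fluorescent reporter cDNA fragments separated by capillary electrophoresis after RT-PCR and HpaI cut. Cells: HepG2 carrying transfected cis-promoter reporter constructs, dosed 24 h. Endpoint serves as background internal-marker control, fit bidirectionally versus DMSO.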

Assay [4] in a line: ATG_DR4_LXR_CIS: Attagene CIS-FACTORIAL HepG2 Assay for human Liver X Receptor (LXR), DR4 submotif (AID 2282929). To be noted: HepG2 Attagene DR4 cis-reporter, mRNA transcription; actives raise or lower the signal. In a few lines: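 Measures endogenous transcription factor activity via a DR4-driven reporter transcript in human HepG2 cells. Compounds incubated 24 h; mRNA quantified by RT-PCR and capillary electrophoresis, analysed as gain or loss of signal versus DMSO.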

Assay [5] has as its target Aryl hydrocarbon receptor (Homo sapiens) (UniProt P35869). As to the kind of experiment: ATG_Ahr_CIS: Attagene CIS-FACTORIAL HepG2 Assay for human Aryl Hydrocarbon Receptor (Ahr) (AID 2282930). To be noted: HepG2 AhR cis-factorial reporter transcription; actives raise or lower the signal. Put shortly: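 Transient MRTU transfection of HepG2 → 24 h compound exposure → total RNA, oligo(dT) RT → PCR, 6-FAM extension, HpaI cut → CE fluorescence. DMSO = baseline; bidirectional curve fit.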

The nature of assay [6]: ATG_AP_1_CIS: Attagene CIS-FACTORIAL HepG2 Assay for human Activator Protein 1 (AP-1) (AID 2282931). To be noted: HepG2 Attagene cis-factorial AP-1 reporter mRNA; actives raise or lower the signal. In a few lines:
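Bidirectional concentration-response fitting against DMSO controls. Underlying signal: reporter mRNA from cis-promoter constructs in transiently transfected HepG2, measured after 24 h by RT-PCR and capillary electrophoresis.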

Assay [7] can be described thus: ATG_AP_2_CIS: Attagene CIS-FACTORIAL HepG2 Assay for human Activator Protein 2 (AP-2) (AID 2282932). To be noted: HepG2 AP-2 cis-reporter, Attagene transcription factor profiling; actives raise or lower the signal. In a few lines: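 Endogenous transcription factor activity is reported through transfected multiplex reporter constructs in HepG2, after 24 h of compound exposure. Transcripts were quantified by RT-PCR and capillary electrophoresis of fluorescent fragments. Bidirectional fit against DMSO.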

Assay [8] can be described thus: ATG_BRE_CIS: Attagene CIS-FACTORIAL HepG2 Assay for human Bone Morphogenetic Protein (BMP) Response Element (BRE) (AID 2282933). The note with it: HepG2 BMP response element reporter, Attagene transcription factor profiling; actives raise or lower the signal. In a few lines: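 HepG2 cells transiently transfected with multiplexed cis-element reporter units were dosed with chemical for 24 h. Reporter mRNA was measured by RT-PCR with fluorescent labelling, HpaI digestion and capillary electrophoresis; bidirectional fitting relative to DMSO.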

For assay [9], the target named is Retinoic acid receptor alpha (Homo sapiens) (UniProt P10276). The assay is described as follows: ATG_DR5_RAR_CIS: Attagene CIS-FACTORIAL HepG2 Assay for human Retinoic Acid Receptor Alpha (RARE), DR5 submotif (AID 2282934). To be noted: HepG2 Attagene cis-factorial RARE DR5 reporter, mRNA; actives raise or lower the signal. In a few lines:
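Transient MRTU transfection of HepG2; 24 h compound treatment; TriZol RNA, oligo(dT) RT, PCR, FAM labelling, capillary electrophoresis. Bidirectional fit vs DMSO. Endogenous TF activity at DR5 RARE.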

For assay [10], the target named is Transcription factor E2F1 (Homo sapiens) (UniProt Q01094). As to the kind of experiment: ATG_E2F_CIS: Attagene CIS-FACTORIAL HepG2 Assay for human E2F Transcription Factor 1 (AID 2282935). To be noted: HepG2 Attagene cis-reporter, E2F reporter RNA transcripts; actives raise or lower the signal. In a few lines: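 Gain or loss of reporter transcript, fitted against DMSO, reflects E2F1-driven transcription. Transiently transfected HepG2 dosed 24 h before RNA isolation. Quantified by fluorescent RT-PCR products separated by capillary electrophoresis.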
Transcription factor E2F1 (Homo sapiens), sequence (Q01094 whole entry, looked up): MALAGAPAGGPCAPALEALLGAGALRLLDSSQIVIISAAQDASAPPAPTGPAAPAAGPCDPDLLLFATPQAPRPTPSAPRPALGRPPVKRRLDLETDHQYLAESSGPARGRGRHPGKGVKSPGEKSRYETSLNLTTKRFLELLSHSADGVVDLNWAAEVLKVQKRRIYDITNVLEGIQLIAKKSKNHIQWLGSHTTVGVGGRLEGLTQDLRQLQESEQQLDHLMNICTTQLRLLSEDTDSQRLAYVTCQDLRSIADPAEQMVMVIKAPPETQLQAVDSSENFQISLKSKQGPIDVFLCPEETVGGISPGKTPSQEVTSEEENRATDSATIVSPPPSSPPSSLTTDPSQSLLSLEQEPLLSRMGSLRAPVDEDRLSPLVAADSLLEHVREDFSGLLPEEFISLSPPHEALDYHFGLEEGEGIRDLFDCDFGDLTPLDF

The nature of assay [11]: ATG_E_Box_CIS: Attagene CIS-FACTORIAL HepG2 Assay for human Enhancer Box (E-box) (AID 2282936). The note with it: HepG2 E-box cis-reporter transcription, actives raise or lower the signal. Put shortly: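 E-box-driven reporter transcripts measured in transiently transfected HepG2 after 24 h exposure: RNA reverse-transcribed, PCR-amplified, fluorescently labelled, digested and resolved by capillary electrophoresis. Gain or loss relative to DMSO.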

A short description of assay [12]: ATG_M_61_CIS: Attagene CIS-FACTORIAL HepG2 Assay for M61 Transcription Factor (Internal Marker) (AID 2282937). To be noted: HepG2 Attagene CIS-FACTORIAL M61 internal marker reporter; actives raise or lower the signal. In a few lines:
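Fluorescence from labelled cDNA fragments, separated by capillary electrophoresis, quantifies reporter induction. HepG2 cells bearing transiently transfected cis-promoter MRTUs were incubated with test chemical for 24 h; DMSO defined baseline for gain/loss fitting.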

Assay [13] can be described thus: ATG_EGR_CIS: Attagene CIS-FACTORIAL HepG2 Assay for human Early Growth Response 1 (EGR1) (AID 2282938). The note with it: HepG2 Attagene CIS-FACTORIAL EGR reporter mRNA; actives raise or lower the signal. Put shortly:
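Cell-based multiplex transcription assay: HepG2 carrying transfected cis-element reporter units, 24 h chemical treatment. Fluorescence from capillary electrophoresis of RT-PCR products gives mRNA levels; fitting is bidirectional relative to DMSO.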

Assay [14] in a line: ATG_M_19_CIS: Attagene CIS-FACTORIAL HepG2 Assay for M19 Transcription Factor (Internal Marker) (AID 2282939). To be noted: HepG2 Attagene CIS-FACTORIAL M19 internal marker reporter; actives raise or lower the signal. In a few lines:
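HepG2 cells transiently transfected with cis-regulated multiple reporter transcription units were dosed for 24 h; reporter mRNA was quantified by RT-PCR, 6-FAM primer-extension labelling, HpaI digestion and capillary electrophoresis, with bidirectional fitting against DMSO baseline.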

Assay [15] is described as follows: ATG_Ets_CIS: Attagene CIS-FACTORIAL HepG2 Assay for human Erythroblast Transformation Specific (ETS) (AID 2282941). To be noted: HepG2 ETS cis-reporter transcription, actives raise or lower the signal. In a few lines: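 RT-PCR/capillary electrophoresis fluorescence read-out of reporter mRNA; HepG2 transient multi-reporter transfection; 24 h compound exposure; gain or loss of signal fitted bidirectionally relative to DMSO.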

For assay [16], the target named is Hepatocyte nuclear factor 3-beta (Homo sapiens) (UniProt Q9Y261). The assay is described as follows: ATG_FoxA2_CIS: Attagene CIS-FACTORIAL HepG2 Assay for human Forkhead box A2 (FOXA2) (AID 2282942). To be noted: HepG2 cis-reporter transcription factor activity, 24 h; actives raise or lower the signal. In a few lines:
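In transiently transfected human HepG2 cells, promoter-driven reporter mRNA levels after 24 h chemical exposure are determined via RT-PCR with capillary electrophoresis. DMSO serves as baseline for bidirectional fitting.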

The nature of assay [17]: ATG_GATA_CIS: Attagene CIS-FACTORIAL HepG2 Assay for human GATA Binding Protein (AID 2282944). To be noted: HepG2 GATA cis-element reporter, Attagene multiplex mRNA; actives raise or lower the signal. Put shortly: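 HepG2 cells transiently transfected with multiplexed cis-element reporter units reflecting endogenous transcription factor activity; reporter mRNA measured after 24 h dosing by RT-PCR, 6-FAM labeling, HpaI digestion and capillary electrophoresis. Bidirectional fitting versus DMSO baseline.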

A short description of assay [18]: ATG_FoxO_CIS: Attagene CIS-FACTORIAL HepG2 Assay for human Forkhead box O (FoxO) (AID 2282943). To be noted: HepG2 Attagene cis-reporter, FoxO element, mRNA; actives raise or lower the signal. Put shortly: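 HepG2, transient MRTU transfection (cis element, endogenous TFs). Dose 24 h. TriZol RNA → oligo(dT) RT → PCR → 6-FAM primer extension → HpaI cut → CE. Gain/loss vs DMSO.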

The nature of assay [19]: ATG_GLI_CIS: Attagene CIS-FACTORIAL HepG2 Assay for human Zinc Finger Protein GLI1 (AID 2282945). The note with it: HepG2, Attagene cis-factorial reporter mRNA, GLI element; actives raise or lower the signal. In a few lines:
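Bidirectional curve fits relative to DMSO, using reporter mRNA levels from RT-PCR plus capillary electrophoresis. Cells were HepG2 transiently carrying cis-regulated reporter constructs, harvested 24 h after dosing.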

In assay [20] the target is Bile acid receptor (Homo sapiens) (UniProt Q96RI1). The assay is described as follows: ATG_IR1_CIS: Attagene CIS-FACTORIAL HepG2 Assay for human Nuclear Receptor Subfamily 1 Group H Member 4 (NR1H4), IR1 submotif (AID 2282946). To be noted: IR1 reporter transcription, actives raise or lower the signal. In a few lines: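 HepG2 cells transiently transfected with multiplexed cis-element reporter units read endogenous transcription factor activity. After 24 h compound exposure, reporter mRNA was quantified by RT-PCR, fluorescent labelling, HpaI digestion and capillary electrophoresis; bidirectional fitting versus DMSO baseline.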
Bile acid receptor (Homo sapiens), sequence (Q96RI1 whole entry, looked up): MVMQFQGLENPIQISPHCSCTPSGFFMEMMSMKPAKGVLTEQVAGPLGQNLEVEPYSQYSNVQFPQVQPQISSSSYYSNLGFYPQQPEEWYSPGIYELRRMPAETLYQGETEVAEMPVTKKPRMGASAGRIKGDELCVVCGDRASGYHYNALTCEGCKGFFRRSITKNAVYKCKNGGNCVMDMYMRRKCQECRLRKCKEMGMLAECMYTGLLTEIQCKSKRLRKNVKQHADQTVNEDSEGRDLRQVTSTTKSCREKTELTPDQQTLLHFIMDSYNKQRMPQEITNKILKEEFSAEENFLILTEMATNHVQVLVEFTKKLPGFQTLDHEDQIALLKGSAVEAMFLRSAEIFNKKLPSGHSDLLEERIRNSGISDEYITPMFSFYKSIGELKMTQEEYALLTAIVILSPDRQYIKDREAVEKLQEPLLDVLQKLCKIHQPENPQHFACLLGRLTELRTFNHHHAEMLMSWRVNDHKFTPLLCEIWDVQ

CCAAT/enhancer-binding protein beta (Homo sapiens), sequence (P17676 whole entry, looked up): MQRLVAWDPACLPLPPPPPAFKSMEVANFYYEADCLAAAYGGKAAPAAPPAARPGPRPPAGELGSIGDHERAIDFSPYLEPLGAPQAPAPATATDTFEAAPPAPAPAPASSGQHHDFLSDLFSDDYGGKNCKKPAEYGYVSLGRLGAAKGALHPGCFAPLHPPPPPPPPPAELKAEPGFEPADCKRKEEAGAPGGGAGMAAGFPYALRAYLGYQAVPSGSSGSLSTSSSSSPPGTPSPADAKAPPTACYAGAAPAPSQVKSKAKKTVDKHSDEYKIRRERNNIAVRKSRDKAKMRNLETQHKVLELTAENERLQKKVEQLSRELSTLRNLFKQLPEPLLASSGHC
Hepatocyte nuclear factor 3-beta (Homo sapiens), sequence (Q9Y261 whole entry, looked up): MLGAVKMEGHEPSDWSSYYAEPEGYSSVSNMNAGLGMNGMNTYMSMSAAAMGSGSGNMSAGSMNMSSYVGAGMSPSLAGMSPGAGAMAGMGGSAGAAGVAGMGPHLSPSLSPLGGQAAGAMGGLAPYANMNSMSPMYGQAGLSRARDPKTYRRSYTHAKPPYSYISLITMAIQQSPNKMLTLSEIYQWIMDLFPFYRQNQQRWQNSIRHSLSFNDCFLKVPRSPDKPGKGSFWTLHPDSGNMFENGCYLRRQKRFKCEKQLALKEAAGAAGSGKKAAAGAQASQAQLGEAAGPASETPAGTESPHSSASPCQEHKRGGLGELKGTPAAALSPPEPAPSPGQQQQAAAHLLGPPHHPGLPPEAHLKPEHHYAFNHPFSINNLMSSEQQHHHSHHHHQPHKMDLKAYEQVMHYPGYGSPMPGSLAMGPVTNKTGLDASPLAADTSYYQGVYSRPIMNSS
Aryl hydrocarbon receptor (Homo sapiens), sequence (P35869 whole entry, looked up): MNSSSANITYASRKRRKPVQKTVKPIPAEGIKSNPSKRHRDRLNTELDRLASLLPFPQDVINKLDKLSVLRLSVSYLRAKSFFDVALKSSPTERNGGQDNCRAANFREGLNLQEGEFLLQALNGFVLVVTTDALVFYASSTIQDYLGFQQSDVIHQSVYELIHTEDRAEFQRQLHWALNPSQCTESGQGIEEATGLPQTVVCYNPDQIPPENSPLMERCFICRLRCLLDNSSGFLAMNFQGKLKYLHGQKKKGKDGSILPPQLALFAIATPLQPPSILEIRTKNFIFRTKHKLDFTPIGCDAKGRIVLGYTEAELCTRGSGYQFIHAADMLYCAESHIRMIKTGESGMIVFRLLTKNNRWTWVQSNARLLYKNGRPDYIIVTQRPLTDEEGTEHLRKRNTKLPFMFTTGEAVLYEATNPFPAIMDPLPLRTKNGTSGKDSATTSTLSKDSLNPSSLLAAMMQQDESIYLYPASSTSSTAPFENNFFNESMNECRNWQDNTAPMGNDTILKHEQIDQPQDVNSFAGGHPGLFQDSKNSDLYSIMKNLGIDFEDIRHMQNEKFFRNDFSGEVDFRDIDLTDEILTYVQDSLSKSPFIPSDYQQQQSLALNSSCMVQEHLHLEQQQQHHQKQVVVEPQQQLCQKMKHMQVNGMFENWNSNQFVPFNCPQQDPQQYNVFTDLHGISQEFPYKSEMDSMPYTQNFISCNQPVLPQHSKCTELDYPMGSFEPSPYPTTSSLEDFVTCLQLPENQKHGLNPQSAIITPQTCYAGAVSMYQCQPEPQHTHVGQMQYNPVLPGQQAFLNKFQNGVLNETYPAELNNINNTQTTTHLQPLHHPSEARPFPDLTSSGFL
Retinoic acid receptor alpha (Homo sapiens), sequence (P10276 whole entry, looked up): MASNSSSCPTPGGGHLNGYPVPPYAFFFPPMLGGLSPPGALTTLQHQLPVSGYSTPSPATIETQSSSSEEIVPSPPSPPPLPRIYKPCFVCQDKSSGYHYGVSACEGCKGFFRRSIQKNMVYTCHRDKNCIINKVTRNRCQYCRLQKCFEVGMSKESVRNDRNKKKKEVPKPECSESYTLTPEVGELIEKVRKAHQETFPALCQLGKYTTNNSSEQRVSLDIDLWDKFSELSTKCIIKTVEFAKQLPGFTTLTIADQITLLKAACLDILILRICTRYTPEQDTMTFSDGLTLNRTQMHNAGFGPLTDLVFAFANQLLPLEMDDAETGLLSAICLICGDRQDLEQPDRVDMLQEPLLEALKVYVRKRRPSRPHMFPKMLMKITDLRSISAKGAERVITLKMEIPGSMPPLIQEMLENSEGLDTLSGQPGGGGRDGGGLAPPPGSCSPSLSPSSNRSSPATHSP

Turning to `C=CCN(CC=C)CC=C`, the compound was classed as inactive in assay [1], in assay [2], in [3], in assay [4], in [5] and in assay [6]. For the same compound, the compound was called inactive in assay [7], in assay [8], in assay [9], in assay [10], in [11] and in assay [12]. For the same compound, the call in [13], in assay [14], in assay [15], in [16] and in [17] was inactive.

`CCCC(=O)c1ccccc1`: the call in [1], in assay [2], in [3], in assay [4], in assay [5] and in assay [6] was inactive. Further, the outcome in assay [7], in assay [8], in assay [9], in assay [10], in assay [11] and in assay [12] was inactive. In addition, the outcome in assay [13], in assay [14], in [15], in assay [18], in assay [17] and in assay [19] was inactive.

The AC50 is the concentration at which the activity in the assay is half-maximal. As to `CC(C)(C)CC(C)(C)c1ccc(OCCOCC[N+](C)(C)Cc2ccccc2)cc1`, the compound was called inactive in assay [1], in [2], in [5], in [7], in [8] and in [9]. Besides, the compound was classed as inactive in assay [10], in [12], in [13], in assay [15], in assay [16] and in assay [18]. Besides, the call in [17], in [19] and in [20] was inactive. The AC50 in assay [3] is 14.8 µM (active); in assay [4] it was 8.35 µM (active); in assay [6] it was 8.35 µM (active); in assay [11], 12.3 µM (active).

`CC1(C)C2=CCCC(C)(C)[C@]23CC[C@H]1C3`: the compound was classed as inactive in [1], in assay [2], in [5], in assay [7], in [8] and in [9]. For the same compound, the call in assay [10], in [11], in [12], in [13], in assay [16] and in assay [18] was inactive. The compound was called inactive in assay [17], in assay [19] and in [20]. Further, the AC50 in assay [3] was 112 µM (active); in assay [4], 100 µM (active); in [6], 100 µM (active).

The values above are taken from PubChem BioAssay (EPA / NIEHS).
